Source: PubChem BioAssay
DAX1 inh-1 – inhibits human nuclear receptor DAX1; P51843; inhibition, % at 6.75 µM; 340,000 compounds, 0.99% hits; HEK293 Gal4-DAX1 luciferase reporter, luminescence;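 active means inhibition above the mean over all tested compounds plus 3 SD, cut at about 4.2% in these data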;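 further: 0% = DAX1-transfected cells with DMSO and 100% = empty-vector control cells with DMSO; inhibition shows as a rise in luminescence from relieved DAX1 repression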
Target sequence (P51843 207-470 limits assumed): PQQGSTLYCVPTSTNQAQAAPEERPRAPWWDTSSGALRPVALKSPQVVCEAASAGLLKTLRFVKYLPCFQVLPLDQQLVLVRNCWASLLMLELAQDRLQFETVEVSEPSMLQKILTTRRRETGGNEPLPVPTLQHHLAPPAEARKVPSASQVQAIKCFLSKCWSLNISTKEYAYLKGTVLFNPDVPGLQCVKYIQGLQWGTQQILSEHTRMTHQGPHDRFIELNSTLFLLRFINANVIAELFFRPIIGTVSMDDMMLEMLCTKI
DAX1 inh-2 – inhibitors of DAX1 repression of SF-1 activated StAR promoter; AID 652010; HEK293T StAR-luciferase reporter, SF-1/DAX-1 repression relief; 370,000 compounds, 1.1% hits; inhibition, % at 6.8 µM;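 active means inhibition above the mean over all tested compounds plus 3 SD, cut at about 3.6% in these data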;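 further: 0% = DAX-1 cells with DMSO and 100% = cells lacking DAX-1 with DMSO; higher inhibition means more luminescence from relief of DAX-1 repression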
ssDAF-12 act – activators of S. stercoralis DAF-12 nuclear receptor; HEK293 ssDAF-12/GRIP1 lit1-tk-luc reporter, luminescence; % of 3 µM dafachronic acid response; 370,000 compounds, 1% hits; activation, % at 6.8 µM;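 active means activation above the mean over all tested compounds plus 3 SD, cut at about 0.9% in these data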;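 further: 0% = DMSO-only wells and 100% = 3 µM delta7-dafachronic acid wells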
hgDAF12 agonist – activates the H. glycines DAF-12 receptor ligand-binding domain; HEK293 GAL4-hgDAF12 UAS-luciferase reporter, agonist luminescence; normalized to butyrate control; 370,000 compounds, 1.8% hits; activation, % at 6.8 µM;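 active means activation above a cutoff set at the mean of all screened compounds plus 3 SD, cut at about 10% in these data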;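 further: 0% = DMSO wells and 100% = sodium butyrate wells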
hcDAF12 agonist – activators of H. contortus DAF-12 nuclear receptor | HEK293 hcDAF-12 lit1-tk-luc reporter, luminescence; 0% DMSO, 100% Δ7-dafachronic acid | activation, % at 6.8 µM | 370,000 compounds, 1.4% hits;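 active means activation above the mean of all tested compounds plus 3 SD, cut at about 5.5% in these data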;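 further: 100% = response to 3 µM Δ7-dafachronic acid high control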
Numbers without * were called inactive; / = no result given. Only some compounds are listed: those with a hit (about 4.1% of all), similar ones and a draw of the others.

SMILES | DAX1 inh-1 | DAX1 inh-2 | ssDAF-12 act | hgDAF12 agonist | hcDAF12 agonist
COc1cc(C2c3cc4c(cc3CC3COC(=O)C32)OCO4)cc(OC)c1O (stereo unspecified) | -1 | 4.2* | -1 | -4 | -1
CCOC(=O)CC[C@@H]1CC[C@]2(CCCN(Cc3ccccn3)C2)O1 | / | 0 | -2 | -1 | 0
COC(=O)C1=C(C)OC(N)=C(C#N)C12C(=O)Nc1ccccc12 (stereo unspecified) | 1 | 0 | -1 | 0 | 1
CCCCn1c(O)c(C(CC)=NCCc2ccccc2)c(=O)[nH]c1=O | 0 | 0 | -1 | -3 | 0
CNC(=O)O/N=C(\C)Cc1nnn(-c2cc(C)on2)n1 | 5.1* | 0 | -1 | 2 | 0
COC(=O)C1=C[C@H]([C@@H](C)[C@H](OC)c2ccccc2Br)[C@@H]2[C@H]1c1ccccc1N2C | / | -1 | -1 | -1 | -1
COc1ccc2c(C)c(CCC(=O)N3C[C@H]4C[C@@H](C3)c3cccc(=O)n3C4)c(=O)oc2c1 | 5.7* | 1 | -1 | 4 | -2
Nc1ccccc1C(=O)OCc1ccc([N+](=O)[O-])cc1 | -1 | 0 | -1 | 11* | 2
COc1cc2c3cc1Oc1cc(ccc1O)C[C@@H]1c4c(cc(OC)c(O)c4Oc4ccc(cc4)C[C@H]3N(C)CC2)CCN1C | 1 | 4.5* | 0 | -3 | 2
CN1CCN(C(=O)COc2ccc(-c3nc4ccccc4s3)cc2)CC1 | -4 | 3.9* | 0 | 11* | 5
Cc1ccccc1-n1c(O)c(/C=C2/C(c3ccccc3)=Nc3ccccc32)c(=O)[nH]c1=O | -1 | -2 | -1 | 0 | 1
CC1=NCCc2c1[nH]c1ccccc21 | 0 | 0 | 1.0* | -1 | 6.3*
COc1ccc(N=Nc2c(O)[nH]c(=S)[nH]c2=O)cc1 | 3 | 3.9* | -1 | 8 | 2
CCOC(=O)CC[C@@H]1CC[C@]2(CCCN(Cc3cccnc3)C2)O1 | / | 0 | -1 | 0 | 3
O=C(O)C(Br)Br | / | 1 | 0 | 4 | 1
CC(C)C[C@H]1N=C(c2ccccc2)c2ccccc2N(CC(=O)NC(C)(C)C)C1=O | / | 0 | -2 | -2 | -1
C=CCCC[C@@H]1OC(=O)CNC(=O)C([C@@H](C)CC)NC(=O)[C@@H]2CCCN2C(=O)C([C@@H](C)CC)OC(=O)[C@H](Cc2ccccc2)N(C)C(=O)[C@H](C(C)C)NC(=O)C1(C)C (stereo partly specified) | / | 0 | -1 | -2 | -1
CC1OC(OC2C(O)CC(OC3C(O)CC(OC4CCC5(C)C(CCC6C5CCC5(C)C(C7=CC(=O)OC7)C(O)CC65O)C4)OC3C)OC2C)CC(O)C1O (stereo unspecified) | -4 | 16* | -2 | -9 | 3
c1ccc2c(CNC3CCCCCC3)c[nH]c2c1 | -1 | 0 | 0 | 0 | 5.7*
Cc1ccc(S(=O)(=O)Cc2ccc(C(=O)N3CCC4(CC3)OCCO4)o2)cc1 | 1 | 0 | -1 | 0 | 5.8*
CCCC(=O)N1c2ccc(Cl)cc2C(c2ccccc2)=NCC1C(=O)NC(C)(C)C (stereo unspecified) | / | 1 | -1 | -1 | 2
Cc1nc2ncnn2c(C)c1CCC(=O)N1CCC2(CC1)OCCO2 | 4.6* | 0 | -2 | -1 | -1
COc1ccc(NP2(=O)NCCCN2)cc1 | -1 | 1 | -1 | 1 | -1
CCC(C)(O)C(=O)OC1C(=O)OC2CC3C(C)=CC(O)C(O)C3(C)C3C4(O)OCC23C1C(C)C4O (stereo unspecified) | / | -7 | -3 | -16 | -6
CC1CCCCN1CC(O)c1c[nH]c2ccccc12 (stereo unspecified) | 4 | 0 | 0 | 1 | 6.4*
SMILES | DAX1 inh-1 | DAX1 inh-2 | ssDAF-12 act | hgDAF12 agonist | hcDAF12 agonist
O=C(NCCN1CCC2(CC1)C(=O)NCN2c1ccccc1)c1ccc(F)c(F)c1 | / | 2 | -1 | -2 | 0
CCN1CCN(c2ncnc3ccc(Br)cc23)CC1 | 4.4* | 0 | -1 | 5 | -1
COCCO[C@H]1CC[C@@]2(C)C(=CCC3C2CC[C@@]2(C)C3CC[C@]2(C)O)C1 (stereo partly specified) | -1 | 0 | 0 | 11* | 0
CC(C)C[C@H]1COc2cccc(N3CCN(C)CC3)c2S(=O)(=O)N1 | / | 4.2* | -1 | 1 | -1
Cc1cc(OCC(=O)NC(Cc2ccc(Cl)cc2)C(=O)O)c2c3c(c(=O)oc2c1)CCC3 (stereo unspecified) | 5.8* | 0 | -1 | 3 | 0
CC(C)(C)NC(=O)C1CN=C(c2ccccc2)c2cc(Cl)ccc2N1C(=O)C1CCC1 (stereo unspecified) | / | 1 | 0 | 3 | 0
CCCC1C(C#N)=C(N)Oc2c1c(=O)oc1ccccc21 (stereo unspecified) | 4.6* | 1 | -1 | 1 | -2
COC(=O)C1=Nc2ccccc2/C1=C\c1c(O)n(-c2cc(OC)ccc2OC)c(=O)[nH]c1=O | 0 | 0 | -1 | 3 | 5.8*
Cc1cc(N2CCNC[C@H]2C)ccc1N1CCN[C@H](C)C1 | / | 0 | -1 | 4 | 2
CC(NC(=O)OCc1ccccc1)P(=O)(Oc1ccccc1)Oc1ccccc1 (stereo unspecified) | / | -1 | -2 | -2 | -1
COc1ccc(CN2CCN(c3ccccc3F)CC2)cc1O | 4.5* | 0 | -1 | 0 | -1
COc1ccccc1N1CCN(Cc2ccc(Br)s2)CC1 | 6.5* | -1 | 1 | 1 | -1
Cc1nn(Cc2ccccc2Cl)c(Cl)c1C(=O)OCC(=O)NC(=O)NC1CCCCC1 | 0 | 0 | -1 | 1 | -1
c1ccc(CCN2CCC3CCNC3C2)cc1 (stereo unspecified) | / | -1 | 0 | -1 | 2
CC(C)c1ccc(N2C(=O)NC(=O)/C(=C/c3cnc(-c4ccccc4)nc3)C2=O)cc1 | 1 | 0 | -1 | -2 | -1
CCC(C)N1C(=O)/C(=C\c2ccc(N3CCCCCC3)cc2)C(=O)NC1=S (stereo unspecified) | -1 | -2 | 5.5* | 1 | 0
N#CCC[C@@H]1CC[C@]2(CCCN(Cc3ccccn3)C2)O1 | / | 2 | 0 | 0 | -2
COc1ccc(CN2CCNCC2)c(OC)c1OC | -1 | -1 | -1 | -2 | -1
COc1ccc2c3c([nH]c2c1)C(C)NCC3 (stereo unspecified) | -1 | 0 | -1 | -1 | 2
Cc1cc(=O)oc2c(C)c(OCC(=O)N3CCC(C(=O)O)(c4ccccc4)CC3)ccc12 | 4.6* | 1 | -1 | 3 | -1
O=c1c2ccccc2nc(/C=C/c2ccccn2)n1-c1ccccc1 | -1 | -1 | -1 | 10* | -2
COC(=O)C1=C(N)Oc2cc(C)oc(=O)c2C12C(=O)Nc1ccccc12 (stereo unspecified) | 0 | 0 | 1.0* | -2 | 5
COc1ccc([C@@H]2C[C@H]3[C@@H](CN2)CON3C)cc1 | / | -1 | -1 | 0 | -3
